Measurements published in PubChem BioAssay (EPA / NIEHS).
Calls of active or inactive are those of the source. Rule for the calls: active = hit-call score of the fitted dose curve at least 0.9, where 1 is the maximum; inactive = score below 0.9.

What was measured:
[1] = read-out: Urokinase-type plasminogen activator receptor (uPAR), PLAUR (gene 5329); test: BSK_BE3C_uPAR: BioMAP Diversity Plus: BE3C Assay for Urokinase-type plasminogen activator receptor (uPAR) Biomarker Activity (AID 2283039); conditions: primary human bronchial epithelial cells; actives raise or lower the signal;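 for outcome: uPAR protein level measured by ELISA on the cells; cells exposed to compound for one day before measurement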
How it was run: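 ELISA readout of uPAR on human lung primary bronchial epithelial cells, 24 h post-dosing. Bidirectional curve fit relative to DMSO vehicle baseline; gain or loss of signal both scored.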

[2] = read-out: Interleukin-6 (IL6), IL6 (gene 3569); test: BSK_CASM3C_IL6: BioMAP Diversity Plus: CASM3C Assay for Interleukin-6 (IL6) Biomarker Activity for (AID 2283040); conditions: primary human coronary artery smooth muscle cells; actives raise or lower the signal
[3] = read-out: Tissue plasminogen activator (tPA), PLAT (gene 5327); test: BSK_BE3C_tPA: BioMAP Diversity Plus: BE3C Assay for Tissue plasminogen activator (tPA) Biomarker Activity (AID 2283041); conditions: primary human bronchial epithelial cells; actives raise or lower the signal;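 note: tPA level quantified by ELISA one day after compound addition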
How it was run: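 ELISA read-out of tPA on human primary bronchial epithelial cells, 24 h post-dosing; bidirectional fit vs DMSO negative control/baseline.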

[4] = read-out: Interleukin-8 (IL8), CXCL8 (gene 3576); test: BSK_CASM3C_IL8: BioMAP Diversity Plus: CASM3C Assay for Interleukin-8 (IL8) Biomarker Activity (AID 2283042); conditions: primary human coronary artery smooth muscle cells; actives raise or lower the signal;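 note: IL-8 protein level quantified by ELISA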
[5] = read-out: Human Leukocyte Antigen - DR isotype (HLADR), HLA-DRA (gene 3122); test: BSK_CASM3C_HLADR: BioMAP Diversity Plus: CASM3C Assay for Human Leukocyte Antigen - DR isotype (HLADR) Biomarker Activity (AID 2283043); conditions: primary human coronary artery smooth muscle cells; actives raise or lower the signal;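 note: cell-surface HLA-DR protein level quantified by ELISA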
[6] = read-out: Macrophage colony-stimulating factor (MCSF), CSF1 (gene 1435); test: BSK_CASM3C_MCSF: BioMAP Diversity Plus: CASM3C Assay for Macrophage colony-stimulating factor (MCSF) Biomarker Activity (AID 2283044); conditions: primary human coronary artery smooth muscle cells; actives raise or lower the signal;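 note: M-CSF protein amount quantified by ELISA after 24 h exposure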
[7] = read-out: Low-density lipoprotein receptor (LDLR), LDLR (gene 3949); test: BSK_CASM3C_LDLR: BioMAP Diversity Plus: CASM3C Assay for Low-density lipoprotein receptor (LDLR) Biomarker Activity (AID 2283045); conditions: primary human coronary artery smooth muscle cells; actives raise or lower the signal;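 note: LDLR protein level on the cell surface quantified by ELISA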
[8] = read-out: Monocyte Chemoattractant Protein-1 (MCP1), CCL2 (gene 6347); test: BSK_CASM3C_MCP1: BioMAP Diversity Plus: CASM3C Assay for Monocyte Chemoattractant Protein-1 (MCP1) Biomarker Activity (AID 2283046); conditions: primary human coronary artery smooth muscle cells; actives raise or lower the signal;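 note: MCP-1 level quantified by ELISA 24 h after dosing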
[9] = BSK_CASM3C_Proliferation: Cell Proliferation Assessment in the BioMAP Diversity Plus: CASM3C Assay (AID 2283047); conditions: primary human coronary artery smooth muscle cells;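 note: sulforhodamine B total protein stain as relative cell number at 560 nm; sub-confluent cells exposed 48 h before staining; fitted both ways against DMSO so gain or loss of cell number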
[10] = read-out: Monokine induced gamma interferon (MIG), CXCL9 (gene 4283); test: BSK_CASM3C_MIG: BioMAP Diversity Plus: CASM3C Assay for Monokine induced gamma interferon (MIG) Biomarker Activity (AID 2283048); conditions: primary human coronary artery smooth muscle cells; actives raise or lower the signal;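 note: MIG protein level measured by ELISA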

Row | SMILES | AC50 [1] | outcome [2] | outcome [3] | AC50 [4] | AC50 [5] | AC50 [6] | outcome [7] | AC50 [8] | AC50 [9] | AC50 [10] | outcome [1] | outcome [4] | outcome [5] | outcome [6] | outcome [8] | outcome [9] | outcome [10]
1 | CC[C@H](C)[C@H]1O[C@]2(C=C[C@@H]1C)C[C@@H]1C[C@@H](C/C=C(\C)[C@@H](O[C@H]3C[C@H](OC)[C@@H](O[C@H]4C[C@H](OC)[C@@H](NC)[C@H](C)O4)[C@H](C)O3)[C@@H](C)/C=C/C=C3\CO[C@@H]4[C@H](O)C(C)=C[C@@H](C(=O)O1)[C@]34O)O2 | 5.78 µM (active) | inactive | inactive | 14.2 µM (active) | 12.6 µM (active) | 11.6 µM (active) | inactive | 12.9 µM (active) | 5.53 µM (active) | 13.7 µM (active) | – | – | – | – | – | – | –
2 | CCC(=O)Nc1ccc(Cl)c(Cl)c1 | – | inactive | inactive | – | – | – | inactive | – | – | – | inactive | inactive | inactive | inactive | inactive | inactive | inactive
3 | CCOP(=S)(OCC)Oc1cc(C)nc(C(C)C)n1 | – | inactive | inactive | – | – | – | inactive | – | 14.3 µM (active) | – | inactive | inactive | inactive | inactive | inactive | – | inactive
4 | CN(C)NC(=O)CCC(=O)O | – | inactive | inactive | – | – | – | inactive | – | – | – | inactive | inactive | inactive | inactive | inactive | inactive | inactive
5 | CCc1cccc(C)c1N(C(=O)CCl)C(C)COC (stereo not given) | – | inactive | inactive | – | – | – | inactive | – | – | – | inactive | inactive | inactive | inactive | inactive | inactive | inactive
6 | CCNc1nc(Cl)nc(NC(C)(C)C#N)n1 | – | inactive | inactive | – | 9.89 µM (active) | – | inactive | – | – | – | inactive | inactive | – | inactive | inactive | inactive | inactive
7 | C=C(C)[C@H]1Cc2c(ccc3c2O[C@@H]2COc4cc(OC)c(OC)cc4[C@@H]2C3=O)O1 | – | inactive | inactive | – | – | – | inactive | – | 3.97 µM (active) | – | inactive | inactive | inactive | inactive | inactive | – | inactive
8 | CC(=NC#N)N(C)Cc1ccc(Cl)nc1 | – | inactive | inactive | – | – | – | inactive | – | – | – | inactive | inactive | inactive | inactive | inactive | inactive | inactive
9 | C[N+]1(C)CCCCC1 | – | inactive | inactive | – | – | – | inactive | – | – | – | inactive | inactive | inactive | inactive | inactive | inactive | inactive
